Rows were chosen to be rich in hits. Some 3.5% of all compounds tested hit in one or more screens of this group.
Anthrax LF prot = anthrax lethal factor protease inhibition. P15917. multiplex microsphere protease cleavage assay, LF. inhibition, % at 10 µM. actives 0.12% (n = 360,000). AID 588501; further: plate controls were buffer without enzyme for full effect and enzyme alone for no effect
Target sequence (P15917 whole entry, looked up): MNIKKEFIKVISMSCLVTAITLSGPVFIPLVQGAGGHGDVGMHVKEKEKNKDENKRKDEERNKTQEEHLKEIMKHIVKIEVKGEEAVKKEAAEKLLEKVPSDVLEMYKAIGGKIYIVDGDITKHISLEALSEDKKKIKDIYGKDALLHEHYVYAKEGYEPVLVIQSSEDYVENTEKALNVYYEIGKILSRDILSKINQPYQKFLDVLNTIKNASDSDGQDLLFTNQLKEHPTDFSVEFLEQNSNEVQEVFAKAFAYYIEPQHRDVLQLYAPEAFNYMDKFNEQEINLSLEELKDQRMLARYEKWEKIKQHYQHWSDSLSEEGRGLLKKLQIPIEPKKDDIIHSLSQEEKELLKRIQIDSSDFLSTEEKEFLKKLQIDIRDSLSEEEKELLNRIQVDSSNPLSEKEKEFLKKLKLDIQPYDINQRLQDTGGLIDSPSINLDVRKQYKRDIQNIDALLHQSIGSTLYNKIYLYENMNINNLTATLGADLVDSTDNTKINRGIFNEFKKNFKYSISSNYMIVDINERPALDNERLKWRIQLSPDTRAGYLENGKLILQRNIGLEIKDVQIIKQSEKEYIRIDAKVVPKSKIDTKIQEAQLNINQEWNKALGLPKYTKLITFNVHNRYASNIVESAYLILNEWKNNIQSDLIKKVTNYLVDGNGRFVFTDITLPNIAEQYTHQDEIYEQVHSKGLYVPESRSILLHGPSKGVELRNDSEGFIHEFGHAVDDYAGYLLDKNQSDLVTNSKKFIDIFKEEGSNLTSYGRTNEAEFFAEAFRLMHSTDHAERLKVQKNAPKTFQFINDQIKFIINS
BoNT-A LC inh2 = BoNT A light chain protease inhibition. multiplex microsphere protease substrate cleavage, flow cytometry. inhibition, % at 10 µM. actives 0.17% (n = 360,000); further: plate controls were buffer without enzyme for full effect and enzyme alone for no effect
BoNT F protease = BoNT F light chain protease inhibition; actives 0.22% (n = 360,000); AID 588497; inhibition, % at 10 µM; Multiplex microsphere protease cleavage assay, flow cytometry; in the data active means inhibition above about 35%, passing the limit was not always enough; inconclusive means no clear call, values can overlap the other calls; further: plate controls were buffer without enzyme for full effect and enzyme alone for no effect
Bead autofluor = flagged as autofluorescent in microsphere protease counterscreen; AID 624483; compound autofluorescence counterscreen, microsphere flow cytometry; hits give high values; actives 3.1% (n = 360,000); fluorescence intensity (test concentration not listed); in the data active means fluorescence intensity above about 16000; inconclusive means no clear call, values can overlap the other calls
* = called active by the depositor; u = inconclusive. Unless noted, no stated cut-off is given here; in the data, active means inhibition above about 30%; inconclusive means no clear call, values can overlap the other calls; inactive means below that.

SMILES | Anthrax LF prot | BoNT-A LC inh2 | BoNT F protease | Bead autofluor
CC[n+]1c(/C=C/N(C)c2ccccc2)sc2ccc(Cl)cc21 | 59* | 59* | 43* | 6962
O=C(O)C1CCN(C(=O)CSc2nc3ccccc3s2)CC1 | -6 | 0 | -1 | 3535
Cc1ccc(CNC(=O)c2cc3c(=O)n4ccccc4nc3n(CC3CCCO3)c2=N)cc1 (stereo not drawn) | 11 | 7 | 1 | 4200
Cc1c(C(=O)NCc2cccs2)oc2ccccc12 | -3 | 0 | -1 | 23183*
CC(=O)c1c(C)[nH]c(C(=O)N2CCN(c3ccc(F)cc3)CC2)c1C | -3 | -4 | -5 | 23763*
Cc1ccccc1N1CC(=O)N(c2ccccc2C)CC1=O | -5 | -1 | -10 | 2865
COC(=O)[C@]12CCCCC=C1N(Cc1ccccc1)C(=O)[C@H](CC(=O)NCCC(C)C)C2 | 6 | 0 | 17 | 4330
Cc1ccc(NC(=O)NC2CCN(CC(=O)Nc3nccs3)CC2)cc1 | 1 | -1 | 0 | 9828
CC1(c2ccc(Cl)cc2Cl)NC(=O)N(CC(=O)NC2CCCCC2)C1=O (stereo not drawn) | -6 | 0 | -3 | 5409
O=C(CNC(=O)c1ccco1)OCC(=O)c1ccc(Br)cc1 | 5 | -8 | -31 | 3616
Cc1ccccc1-c1nc(S(=O)(=O)c2ccc(Br)cc2)c(NCc2cccnc2)o1 | -3 | 1 | 0 | 20211*
CCn1c(=O)c(=O)[nH]c2cc(C(=O)N(C)Cc3ccc(OC)c(F)c3)ccc21 | -1 | 1 | -5 | 5027
O=c1oc2cc(O)ccc2cc1-c1ccccc1 | 0 | 2 | 7 | 4792
CCn1cc(C(=O)NCc2ccco2)c(=O)c2cc(S(=O)(=O)N3CCCCCC3)ccc21 | -4 | u | 0 | 21862*
O=C(C1=NOC2(C1)C(=O)Nc1ccccc12)N1CCOCC1 (stereo not drawn) | 1 | 0 | 10 | 6123
CCCCC(=NCCO)C1=C(O)C(C(=O)OC)C(C)(C)CC1=O (stereo not drawn) | -3 | 0 | -4 | 2421
COc1ccc(-n2c(CCc3ccccc3)nnc2SCC(=O)c2ccccc2)cc1 | -2 | 0 | 10 | 2037
CCCC(=O)N1CCC1(C)C(=O)NCc1ccccc1SC (stereo not drawn) | 0 | 0 | 4 | 3795
Cc1ccc(Cn2c(=S)[nH]c3ccc(N4CCOCC4)cc3c2=O)o1 | 0 | 0 | -6 | 5817
CCOc1ncnc2c1oc1nc(CC(C)C)c3c(c12)CC(C)(C)OC3 | 0 | 2 | 3 | 19881*
CCCCOC(=O)c1ccc(NC(C)=O)cc1 | 0 | -1 | -1 | 4890
CCN1CCN(S(=O)(=O)c2c[nH]c(C(=O)OC)c2)CC1 | -6 | 0 | -2 | 5700
COc1cccc(C(=O)N2CCCN(C)CC2)c1OC | 16 | 4 | 37* | 3084
CCOc1ccc(NC(=O)CCn2ccnc2)cc1 | -3 | 0 | 4 | 3549
CSCC[C@H](NC(=O)OC(C)(C)C)C(=O)N1CCC(C(=O)N[C@@H](C)C(=O)O)CC1 | 0 | u | 0 | 20586*
SMILES | Anthrax LF prot | BoNT-A LC inh2 | BoNT F protease | Bead autofluor
Cc1cc(C)n(-c2ccc(Oc3ccccc3)c(S(=O)(=O)O)c2)n1 | -3 | 0 | -8 | 2622
Cc1ccc(NC(=O)c2ccccc2N(C)S(C)(=O)=O)cc1C | -2 | 1 | -3 | 23559*
CC(=O)c1ccc[n+](CC(=O)NC(C)c2ccccc2)c1 (stereo not drawn) | -19 | 6 | -43 | 3058
O=C(NCC(c1ccccc1Cl)N1CCCC1)c1ccc(N2CCCC2=O)cc1 (stereo not drawn) | -1 | -6 | 14 | u
Cc1ccc(-c2noc(CCCC(=O)NCC3CCCO3)n2)cc1 (stereo not drawn) | 2 | 2 | 8 | 4915
Cc1cc(SCC(=O)c2cccs2)n2nc(C)c(-c3ccc(Cl)cc3)c2n1 | -1 | -1 | -3 | 1987
O=C(OCC#CCSc1nc2ccccc2s1)c1ccco1 | 0 | 0 | 3 | 19554*
Nc1nnc(-c2ccccc2)s1 | -2 | -2 | -2 | 23348*
CS(=O)(=O)N(CC(=O)N1CCCC1)c1ccc(Cl)cc1Cl | 21 | 2 | 4 | 2937
Cc1ccc(C)c2[nH]c(=O)c(CN(CC3CCCO3)C(=O)NC3CCCCC3)cc12 (stereo not drawn) | 0 | u | 0 | 19956*
CCCCOC(=O)Nc1cc(OC)c(Cl)cc1OC | -2 | 1 | 0 | 23042*
Cc1cccc(NS(=O)(=O)c2ccc(Br)s2)n1 | 1 | 2 | 1 | 19822*
Cc1onc(-c2ccccc2Cl)c1C(=O)N1C=CC(C(F)(F)Cl)=NCC1 | 0 | 1 | 1 | 22372*

High-throughput results deposited in PubChem BioAssay by NMMLSC.
